Measured values taken from PubChem BioAssay (Tox21).
Records with an inconclusive call do not appear. Active and inactive are the calls of the source. Unless noted, calls follow the shape of the dose curve; as a rule, active = well fitted curve in the direction sought with a large enough effect in the repeat runs; inconclusive = weak or mixed curves; inactive = no such curve, though single readings can be large; an effect the other way counts as inactive or inconclusive. Non-standard residues stand in square brackets, D forms with d. Residues, ends and D or L forms follow the SMILES beside them. pGlu = O=C1CC[C@@H](C(=O)O)N1; Thz = O=C(O)[C@@H]1CSCN1

Key:
[1] = qHTS assay for small molecule agonists of the p53 signaling pathway (AID 651631; calls by dose curve; also: nearly all actives have a fitted effect of over 15% in size)
How it was run: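 Readout was fluorescence from the LiveBLAzer FRET substrate, applied for 2 h at room temperature after 16 h compound exposure at 37 °C. Cells were the p53RE-bla HCT-116 line, with beta-lactamase driven by p53 response elements.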

[2] = qHTS assay for small molecules that induce genotoxicity in human embryonic kidney cells expressing luciferase-tagged ATAD5 (AID 651632); also: nearly all actives have a fitted effect of over 15% in size
How it was run: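 Increased luciferase signal from ATAD5-tagged reporter cells indicates DNA-damage-driven ATAD5 induction. HEK293T cells are treated for 16 hr at 37C before detection with Amplite.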

[3] = qHTS assay for small molecule agonists of the p53 signaling pathway - cell viability (AID 651633; calls by dose curve; also: nearly all actives have a fitted effect of over 30% in size)
How it was run: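 p53RE-bla cells were treated with compound for 16 hours at 37 C. Cytotoxicity was then measured as CellTiter-Glo luminescence after 30 min at room temperature.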

[4] = qHTS assay for small molecules that induce genotoxicity in human embryonic kidney cells expressing luciferase-tagged ATAD5 - cell viability (AID 651634; calls by dose curve; also: nearly all actives have a fitted effect of over 25% in size)
How it was run: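 Cytotoxicity counterscreen in HEK293T cells bearing an ATAD5-luciferase reporter: live-cell protease activity measured by CellTiter-Fluor fluorescence after 15.5 hr compound exposure.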

[5] = qHTS assay for small molecule disruptors of the mitochondrial membrane potential - cell viability (AID 720634; calls by dose curve;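 also: human HepG2 liver cancer cells; nearly all actives have a fitted effect of over 20% in size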)
How it was run: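 After overnight attachment at 37 C, HepG2 cells received compound or DMSO vehicle for 1 hr. Viability is then taken from ATP-driven luminescence following a 30 min room-temperature CellTiter-Glo step.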

[6] = qHTS assay to test for compound auto fluorescence at 590 nm (red) in HepG2 cells (AID 720674)
How it was run: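 HepG2 cells, 2,000 per well in MEM with 10% FBS, attached overnight at 37 C, then got 23 nL compound or DMSO. After 1 hr at 37 C, 5% CO2, red fluorescence was read at 540/590 nm against Rose Bengal sodium as reference.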

[7] = qHTS assay to test for compound auto fluorescence at 535 nm (green) in HepG2 cells (AID 720675)
[8] = qHTS assay to test for compound auto fluorescence at 460 nm (blue) in HEK293 cells (AID 720678)
How it was run: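 Blue read-out at excitation 405 nm and emission 460 nm follows overnight compound exposure of HEK293 cells at 37C in 5% CO2. Activity is given as auto fluorescence equivalency to triamterene.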

[9] = qHTS assay to test for compound auto fluorescence at 590 nm (red) in HEK293 cells (AID 720679)
How it was run: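 Red channel, Ex/Em 540/590nm; signal expressed as equivalency to Rose Bengal sodium. HEK293, 2,000 cells/well, 10% dialyzed FBS; 23 nL compound pinned after 4-5 hr attachment; overnight 37C/5% CO2 before reading.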

[10] = qHTS assay to test for compound auto fluorescence at 535 nm (green) in HEK293 cells (AID 720680)
[11] = qHTS assay to test for compound auto fluorescence at 460 nm (blue) in HEK293 cell free culture (AID 720681)
How it was run: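 Compounds were added to cell-free DMEM with 10% FBS and fluorescence read directly. The blue channel used 405 nm excitation and 460 nm emission, with triamterene as the reference fluorophore.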

[12] = qHTS assay to test for compound auto fluorescence at 535 nm (green) in HEK293 cell free culture (AID 720682)
How it was run: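 Compounds were pin-transferred into cell-free DMEM with 10% FBS, and green fluorescence was read at excitation 485 nm and emission 535 nm. Intensities were expressed as fluorescein-equivalent values.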

[13] = qHTS assay to test for compound auto fluorescence at 590 nm (red) in HEK293 cell free culture (AID 720683)
How it was run: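 Cell-free wells of DMEM with 10% FBS received compound, and intrinsic fluorescence was read at excitation/emission 540/590 nm. Values expressed as equivalence to Rose Bengal sodium.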

[14] = qHTS assay to test for compound auto fluorescence at 590 nm (red) in HepG2 cell free culture (AID 720684)
How it was run: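 Compound was pinned into wells holding MEM with 10% FBS and no cells, and red fluorescence was read at Ex/Em 540/590 nm. Signal is expressed as auto fluorescence equivalency relative to Rose Bengal sodium.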

[15] = qHTS assay to test for compound auto fluorescence at 460 nm (blue) in HepG2 cell free culture (AID 720685)
How it was run: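 Compound (23 nL) or DMSO pinned into cell-free MEM with 10% FBS; blue fluorescence read at 405/460 nm excitation/emission, expressed as auto-fluorescence equivalency to triamterene.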

[16] = qHTS assay to test for compound auto fluorescence at 535 nm (green) in HepG2 cell free culture (AID 720686)
[17] = qHTS assay to test for compound auto fluorescence at 460 nm (blue) in HepG2 cells (AID 720687)
How it was run: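 HepG2 cells in MEM with 10% FBS, attached overnight at 37 C, were exposed to compound or DMSO for 1 hr at 37 C, 5% CO2. Blue fluorescence was read at 405/460 nm, with triamterene as reference fluorophore.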

[18] = biological target: Glucocorticoid receptor (Homo sapiens) (UniProt P04150); assay: qHTS assay to identify small molecule agonists of the glucocorticoid receptor (GR) signaling pathway (AID 720691; active = well fitted activation curve with a large enough effect in the signal ratio in the repeat runs, not every such curve was filed as active; the % refers to the signal ratio); settings: GR-bla HeLa, beta-lactamase reporter ratio, 18 h; activation: at 62.4 µM (top of the series)
How it was run: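 Agonist mode in a HeLa line carrying a GRE-controlled beta-lactamase reporter. Compounds act for 18 h at 37 C before a 2 h room-temperature FRET substrate step and fluorescence reading.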

[19] = biological target: Glucocorticoid receptor (Homo sapiens) (UniProt P04150); assay: qHTS assay to identify small molecule antagonists of the glucocorticoid receptor (GR) signaling pathway (AID 720692; active = well fitted inhibition curve with a large enough effect in the signal ratio in the repeat runs, not every such curve was filed as active; the % refers to the signal ratio)
How it was run: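 Cells plated, rested 4 h at 37 C/5% CO2; compounds in DMSO pin-transferred; dexamethasone added to 5 nM final; 18 h at 37 C; B/G FRET substrate added, 2 h room temperature; fluorescence measured.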

[20] = qHTS assay for small molecule disruptors of the mitochondrial membrane potential (AID 720635)
How it was run: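 HepG2 cells exposed to compound 1 hr at 37C, then Mito-MPS dye 30 min. Ratio read of aggregate (540/590 nm) versus monomer (490/535 nm) fluorescence.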

Measured: Potency

Glucocorticoid receptor (Homo sapiens), sequence (P04150 whole entry, looked up): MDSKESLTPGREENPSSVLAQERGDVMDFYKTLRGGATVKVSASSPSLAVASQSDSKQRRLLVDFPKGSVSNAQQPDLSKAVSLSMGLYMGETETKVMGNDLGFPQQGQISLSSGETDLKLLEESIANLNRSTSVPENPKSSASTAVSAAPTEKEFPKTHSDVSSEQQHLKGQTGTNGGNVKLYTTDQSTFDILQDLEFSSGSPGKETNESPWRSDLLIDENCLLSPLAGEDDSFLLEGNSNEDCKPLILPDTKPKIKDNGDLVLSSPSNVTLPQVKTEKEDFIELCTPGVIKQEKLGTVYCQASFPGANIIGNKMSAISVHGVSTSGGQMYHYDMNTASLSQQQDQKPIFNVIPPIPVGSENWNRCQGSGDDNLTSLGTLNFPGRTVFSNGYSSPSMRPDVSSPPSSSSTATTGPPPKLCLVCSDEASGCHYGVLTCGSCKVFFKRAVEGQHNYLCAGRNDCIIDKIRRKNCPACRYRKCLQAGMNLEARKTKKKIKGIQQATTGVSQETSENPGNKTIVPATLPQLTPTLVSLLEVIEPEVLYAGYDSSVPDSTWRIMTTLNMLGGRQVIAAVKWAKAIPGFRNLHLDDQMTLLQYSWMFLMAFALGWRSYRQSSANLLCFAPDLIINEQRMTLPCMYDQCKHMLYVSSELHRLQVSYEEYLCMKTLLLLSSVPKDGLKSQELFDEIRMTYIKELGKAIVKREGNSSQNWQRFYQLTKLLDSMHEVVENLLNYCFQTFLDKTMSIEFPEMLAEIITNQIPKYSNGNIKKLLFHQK

NCCCNCCCCNC(=O)C(O)NC(=O)CCCCCCN=C(N)N (stereo not drawn)
not listed: [20]
inactive: all other assays above

CC(C)[C@H](N)C(=O)OCC(CO)OCn1cnc2c(=O)[nH]c(N)nc21 (stereo partly drawn)
not listed: [13] | [20]
inactive: all other assays above

O=C(NNCS(=O)(=O)O)c1ccncc1
not listed: [13] | [19] | [20]
inactive: all other assays above

CC(=O)N[C@@H]1C(O[C@H]2O[C@H](C(=O)O)C(O)[C@H](O)[C@H]2O)[C@H](O)[C@@H](CO)O[C@H]1O[C@@H]1C(C(=O)O)O[C@@H](O[C@H]2[C@H](O)[C@@H](CO)OC(O)[C@@H]2NC(C)=O)[C@H](O)[C@H]1O (stereo partly drawn)
not listed: [20]
inactive: all other assays above

N=C(N)c1ccc(OCCCOc2ccc(C(=N)N)cc2Br)c(Br)c1
not listed: [14] | [18] | [19] | [20]
inactive: all other assays above

Cc1cccc(C)c1N(CCCc1cccnc1)C(=O)C(C)N (stereo not drawn)
not listed: [10] | [20]
inactive: all other assays above

Cc1nc(NS(=O)(=O)c2ccc(N)cc2)nc(C)c1Br
not listed: [20]
inactive: all other assays above

O=C1CC[C@@H](C(=O)N2CSC[C@H]2C(=O)O)N1 ([pGlu]-[Thz]-OH)
not listed: [11] | [20]
inactive: all other assays above

O=S(=O)(O)Oc1ccc(C(c2ccc(OS(=O)(=O)O)cc2)c2ccccn2)cc1
not listed: [11] | [20]
inactive: all other assays above

CC(C)c1nc(N(C)S(C)(=O)=O)nc(-c2ccc(F)cc2)c1/C=C/C(O)CC(O)CC(=O)O (stereo not drawn)
not listed: [11] | [15] | [20]
inactive: all other assays above

C=C1c2c(Cl)ccc(O)c2C(O)=C2C(=O)[C@]3(O)C(O)=C(C(N)=O)C(=O)[C@@H](N(C)C)[C@@H]3[C@@H](O)[C@H]12
not listed: [11] | [19] | [20]
inactive: all other assays above

CCOC(=O)Nc1ccc2c(c1)N(C(=O)CN(C)C)c1ccccc1CC2
not listed: [13] | [18] | [19] | [20]
inactive: all other assays above

C[Se]CCC(N)C(=O)O (stereo not drawn)
not listed: [14] | [18] | [20]
inactive: all other assays above

Cc1onc(-c2ccccc2)c1C(=O)N[C@@H]1C(=O)N2[C@@H]1SC(C)(C)[C@@H]2C(=O)O
not listed: [5]
inactive: all other assays above

COC(=O)CCC(=O)CN
not listed: [5] | [18]
inactive: all other assays above

CC(=O)O[C@H]1C[C@@H]2CC[C@@H]3[C@H](CC[C@@]4(C)[C@H]3C[C@H](N3CC[N+](C)(C)CC3)[C@@H]4OC(C)=O)[C@@]2(C)C[C@@H]1N1CC[N+](C)(C)CC1
not listed: [4] | [18] | [19]
inactive: all other assays above
